Compounds without any hit were thinned out: in the full panel of roughly 83,000, 20% have a hit.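 Compound tested at a single concentration for 48 hours in 96-well plates; a percent growth value below 10 was scored as active.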 Active and inactive are the calls of the source.
Columns and labels:
Assay in all cases: NCI-60 one-dose screen, 48 h (100 = growth as untreated, 0 = no growth, -100 = all killed)
Conditions in all cases: 10 µM
DU-145 prostate = tested on: DU-145 prostate
K-562 leukemia = tested on: K-562 leukemia
MALME-3M melanoma = tested on: MALME-3M melanoma
MDA-MB-231 breast = tested on: MDA-MB-231 breast
RXF 393 renal = tested on: RXF 393 renal
SF-268 CNS = tested on: SF-268 CNS
SF-295 CNS = tested on: SF-295 CNS
SF-539 CNS = tested on: SF-539 CNS
UACC-257 melanoma = tested on: UACC-257 melanoma
M14 melanoma = tested on: M14 melanoma
HCT-15 colon = tested on: HCT-15 colon
HT29 colon = tested on: HT29 colon
SNB-75 CNS = tested on: SNB-75 CNS
SNB-19 CNS = tested on: SNB-19 CNS
U251 CNS = tested on: U251 CNS
PC-3 prostate = tested on: PC-3 prostate
UACC-62 melanoma = tested on: UACC-62 melanoma
LOX IMVI melanoma = tested on: LOX IMVI melanoma
SK-MEL-28 melanoma = tested on: SK-MEL-28 melanoma
SK-MEL-5 melanoma = tested on: SK-MEL-5 melanoma

Measured: growth

CCn1nc(-c2ccc(C(=O)OC)cc2)nc2c(=O)n(C)c(=O)nc1-2
inactive: DU-145 prostate 77.6% | K-562 leukemia 80.9% | MALME-3M melanoma 29.1% | MDA-MB-231 breast 15.8% | RXF 393 renal 13.9% | SF-268 CNS 60.7% | SF-295 CNS 36.8% | UACC-257 melanoma 105% | M14 melanoma 78.3% | HCT-15 colon 64.1% | HT29 colon 70.7% | SNB-19 CNS 56.8% | U251 CNS 41.5% | PC-3 prostate 57.3% | UACC-62 melanoma 50.5% | LOX IMVI melanoma 55.5% | SK-MEL-28 melanoma 77.7%
active: SF-539 CNS 2.03% | SNB-75 CNS -44%

Cc1cc2cc3c(=O)[nH]c(=O)cc-3n(CC(O)C(O)C(O)CO)c2cc1C (centres undefined)
inactive: DU-145 prostate 95.5% | K-562 leukemia 108% | MALME-3M melanoma 104% | MDA-MB-231 breast 109% | RXF 393 renal 115% | SF-268 CNS 108% | SF-295 CNS 97.6% | SF-539 CNS 107% | UACC-257 melanoma 110% | M14 melanoma 107% | HCT-15 colon 105% | HT29 colon 110% | SNB-75 CNS 103% | SNB-19 CNS 114% | U251 CNS 104% | PC-3 prostate 99.9% | UACC-62 melanoma 112% | LOX IMVI melanoma 99.8% | SK-MEL-28 melanoma 114%

COc1cc(C2C=C(c3ccc(Cl)c(Cl)c3)N=C3SC(C)=CN32)cc(OC)c1OC (centres undefined)
inactive: DU-145 prostate 80.3% | K-562 leukemia 32.1% | MALME-3M melanoma 82.9% | MDA-MB-231 breast 89% | RXF 393 renal 67.1% | SF-268 CNS 87.8% | SF-295 CNS 75.6% | SF-539 CNS 81% | UACC-257 melanoma 98.8% | M14 melanoma 86.4% | HCT-15 colon 64.8% | HT29 colon 53.1% | SNB-75 CNS 81.7% | SNB-19 CNS 79.5% | PC-3 prostate 59.2% | SK-MEL-5 melanoma 83.9% | UACC-62 melanoma 85.8% | LOX IMVI melanoma 41.3% | SK-MEL-28 melanoma 102%

O=c1c2cccc3c(Nc4ccc(Br)cn4)ccc(c32)c2nc3ccccc3n12
inactive: DU-145 prostate 99.4% | K-562 leukemia 101% | MALME-3M melanoma 96.3% | MDA-MB-231 breast 66.2% | RXF 393 renal 99.8% | SF-268 CNS 98.3% | SF-295 CNS 87.1% | SF-539 CNS 89.9% | UACC-257 melanoma 102% | M14 melanoma 96.8% | HCT-15 colon 72% | HT29 colon 94.6% | SNB-75 CNS 44% | SNB-19 CNS 85.9% | U251 CNS 93.6% | PC-3 prostate 76.7% | UACC-62 melanoma 84.8% | LOX IMVI melanoma 87.2% | SK-MEL-28 melanoma 72.9%

Cc1ccc(-n2c(-c3cc4c([nH]c5ccccc54)c(-c4cccc(O)c4)n3)n[nH]c2=S)cc1
active: DU-145 prostate -16.6% | K-562 leukemia 9.64% | MDA-MB-231 breast -1.15% | RXF 393 renal -50.5% | SF-268 CNS 9.02% | SF-295 CNS -17.2% | SF-539 CNS -27.3% | UACC-257 melanoma 2.43% | M14 melanoma -40.1% | HCT-15 colon 2.88% | HT29 colon -44% | SNB-75 CNS 5.15% | SNB-19 CNS 4.47% | U251 CNS -3.05% | UACC-62 melanoma -40.3% | LOX IMVI melanoma -77% | SK-MEL-28 melanoma 7.56%
inactive: MALME-3M melanoma 41.3%

O=C(Nc1ccc(OCc2nnc(-c3ccccc3)o2)c(F)c1)Nc1ccc(Cl)c(Cl)c1
inactive: DU-145 prostate 64.1% | K-562 leukemia 34.4% | MALME-3M melanoma 57.8% | MDA-MB-231 breast 64.5% | RXF 393 renal 56.3% | SF-268 CNS 80.7% | SF-295 CNS 39.4% | SF-539 CNS 75.5% | UACC-257 melanoma 59.9% | M14 melanoma 70.4% | HCT-15 colon 49.4% | HT29 colon 53% | SNB-75 CNS 66.4% | SNB-19 CNS 59.9% | U251 CNS 50.5% | SK-MEL-5 melanoma 65.9% | UACC-62 melanoma 58% | LOX IMVI melanoma 54.8% | SK-MEL-28 melanoma 73%

COc1ccc(/C=C2\CCC3C(CCCC34OCCO4)C2=O)cc1 (centres undefined)
inactive: DU-145 prostate 87.6% | K-562 leukemia 39.7% | MALME-3M melanoma 70.5% | MDA-MB-231 breast 96% | RXF 393 renal 96.6% | SF-268 CNS 97.2% | SF-295 CNS 107% | SF-539 CNS 88.8% | UACC-257 melanoma 91% | M14 melanoma 95.6% | HCT-15 colon 66.2% | HT29 colon 80.1% | SNB-75 CNS 105% | SNB-19 CNS 90.1% | U251 CNS 99.2% | SK-MEL-5 melanoma 87.3% | UACC-62 melanoma 81% | LOX IMVI melanoma 80.8% | SK-MEL-28 melanoma 95.1%

CC(C)C[C@H](NC(=O)Cn1ccc(Nc2ccccc2)cc1=O)B(O)O
inactive: DU-145 prostate 38.9% | K-562 leukemia 39.1% | MDA-MB-231 breast 48.9% | SF-268 CNS 34.2% | SF-295 CNS 37.8% | M14 melanoma 31.8% | HCT-15 colon 72.1% | SNB-75 CNS 79.9% | SNB-19 CNS 68% | PC-3 prostate 58.9% | UACC-62 melanoma 25% | SK-MEL-28 melanoma 10.6%
active: MALME-3M melanoma -11.7% | RXF 393 renal -16.7% | SF-539 CNS -57.7% | UACC-257 melanoma 7.65% | HT29 colon 1.28% | SK-MEL-5 melanoma 2.17% | LOX IMVI melanoma 3.14%

O=C(Nc1cccc(C(F)(F)F)c1)C(Cl)Cl
inactive: DU-145 prostate 98.3% | K-562 leukemia 102% | MALME-3M melanoma 94.7% | MDA-MB-231 breast 127% | RXF 393 renal 104% | SF-268 CNS 99.4% | SF-295 CNS 90.4% | SF-539 CNS 93.8% | UACC-257 melanoma 98% | M14 melanoma 98.8% | HCT-15 colon 94% | HT29 colon 92.2% | SNB-75 CNS 91.3% | SNB-19 CNS 99% | U251 CNS 102% | UACC-62 melanoma 105% | LOX IMVI melanoma 101% | SK-MEL-28 melanoma 104%

— PubChem BioAssay (NCI)
